In PubChem BioAssay AID632 (National Center for Advancing Translational Sciences (NCATS), 2007):
Some of the results follow. Values without a mark were called inactive. Calls of active or inactive are those of the source.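 The calls were made as follows: active = compound lowering the Hsp90 and TPR2A binding signal, whether or not the linker counterscreen also flagged it as an artifact; inactive = the rest.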

What follows are molecules tested on Hsp90 C-terminal peptide / TPR2A co-chaperone interaction (assay: Confirmation Concentration-Response Assay and Counterscreen for Disrupters of an Hsp90 Co-Chaperone Interaction). Details: AlphaScreen TPR2A-His6 / biotin-Hsp90 peptide binding; at 46 µM (top of the series) unless noted.
From the text: NIH Chemical Genomics Center [NCGC] NIH Molecular Libraries Screening Centers Network [MLSCN] MLSCN Grant: X01 MH077625-01 NCGC Assay Overview: Hsp90 (heat shock protein 90) is the essential molecular chaperone and it accounts for 1-2% of all cytosolic proteins and is critical for the activity of diverse cellular proteins that are involved in a variety of cellular processes, including development, cell cycle, and steroid hormone signaling. Its client proteins include signaling kinases such as IGF1R, Akt, v-Src, Raf-1; regulators of cell survival such as Bcr-Abl; and transcription factors such as mutated p53, estrogen and progesterone receptors. Hsp90 has emerged as an important target for cancer treatment due to its essential role in maintaining transformation and regulating the function of oncogenic signaling proteins. The in vivo function of Hsp90 is regulated by the binding and hydrolysis of ATP at its N-terminal. Geldanamycin binds to ATP site and inhibit Hsp90 function. Geldanamycin and its analogues are under clinical trials in cancer patients. […] This domain contains the binding site for tetratricopeptide repeat (TPR) domains on HOP (Hsp Organizing Protein). TPR is a structural motif used by a significant number of cochaperones by which the in vivo function of Hsp90 is regulated. TPR2A on HOP binds specifically to MEEVD motif of the C-terminal of Hsp90. […]
NCGC Assay Protocol Summary: The assay was performed to confirm activity from an initial qHTS screen, and to counterscreen for alpha screen platform artifacts. All samples were reordered, as powders when available, and sample material was evaluated for impurities and/or incorrect molecular mass at NCGC. […] Plates were read on EnVision (PerkinElmer, Boston, MA).TPR2A-His6 was produced using a bacteria expression system and purified using a well developed method (Ghosh et al., 2000). […] TPR2A-His6 binding to biotin-Hsp90 will bring streptavidin donor beads and nickel chelate acceptor beads (PerkinElmer) together and can be measured by Alpha reading by EnVision (PerkinElmer). […]
`CCOC(=O)c1c(NC(=O)CSc2nnc(Cc3csc(N)n3)n2C)sc(C)c1C` was tested, and the activity, negative = inhibition was -99.5% [alpha-screen platform artifact] (active).
Molecule `Cc1nnc2[nH]c(=O)n(C)c(=O)c2n1` has an activity, negative = inhibition of 5.91% [at 40 µM].
For `Oc1c(C(c2ccccn2)N2CCOCC2)ccc2cccnc12` (stereo not drawn), the activity, negative = inhibition was -99.8% [alpha-screen platform artifact] (active).
